Screening data as filed in PubChem BioAssay.
The list is not random: actives were taken first. Their share in the collection is about 12%.
PI5P4K alpha inh – PI5P4K alpha (human) kinase inhibition | P48426 | PI5P4Kalpha enzyme, ADP-Glo luminescence, 60 min; hits give low values | AID 652105 | max response, % | 330,000 compounds, 1.2% hits; active = max response of -50% or lower; inconclusive = between -30% and -50%; inactive = -30% or higher; note: value at the top dose of about 77 µM; % is set by controls: 0 for no effect and ±100 for the full control effect
Target sequence (P48426 whole entry, looked up): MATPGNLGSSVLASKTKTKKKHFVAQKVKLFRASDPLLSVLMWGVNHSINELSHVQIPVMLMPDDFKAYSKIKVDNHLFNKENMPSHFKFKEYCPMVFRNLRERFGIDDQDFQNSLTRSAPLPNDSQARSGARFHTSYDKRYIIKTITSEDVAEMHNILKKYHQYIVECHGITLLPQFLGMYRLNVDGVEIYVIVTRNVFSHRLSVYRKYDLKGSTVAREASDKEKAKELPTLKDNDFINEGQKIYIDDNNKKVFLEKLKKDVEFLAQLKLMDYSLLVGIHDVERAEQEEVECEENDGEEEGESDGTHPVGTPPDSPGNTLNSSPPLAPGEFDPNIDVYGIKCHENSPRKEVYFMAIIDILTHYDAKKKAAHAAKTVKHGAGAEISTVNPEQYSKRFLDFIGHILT
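Luminescence from ADP-Glo served as readout of PI5P4Kalpha activity in a qHTS format. Reaction: enzyme, substrate, compound, ATP at 5 microM final, 60 min at RT.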
BAZ2B block – inhibitors of human BAZ2B bromodomain | Q9UIF8 | AlphaScreen BAZ2B-H3K14Ac peptide displacement | Potency, µM (doses to about 114 µM), for the others: top-dose activity change, negative = inhibition, most hits filed as inhibitors | 360,000 compounds, 4.4% hits | AID 504333; note: potency is the fitted concentration of half-maximal effect; % is set by controls: 0 for no effect and ±100 for the full control effect; nearly all actives have a fitted effect of over 60% in size
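In this displacement format the biotinylated H3(5-23) peptide acetylated at Lys14 serves as ligand at 50 nM, with BAZ2B at 50 nM in PBS pH 7.4 containing 0.01% Tween-20. Donor and acceptor beads are 10 ug/mL final.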
PLK1 PBD block – blocks phosphopeptide binding to human PLK1 polo-box domain; P53350; Plk1 PBD binding of FITC phosphopeptide, fluorescence polarization; Potency, µM, without a hit: max response, negative = inhibition, most hits filed as inhibitors; 360,000 compounds, 2.8% hits; AID 720504; note: potency is the fitted concentration of half-maximal effect; series mostly up to about 57 µM; % is set by controls: 0 for no effect and ±100 for the full control effect; nearly all actives have a fitted effect of over 65% in size
HP1b binding inh – blocks HP1-beta chromodomain binding to methylated histone tails; AlphaScreen HP1-beta / biotin-H3K9me3 peptide binding; Potency, µM (highest dose often 114 µM), inactives show at the highest dose activity change, negative = inhibition, usual class: inhibitors; 390,000 compounds, 0.56% hits; AID 540317; P83916; note: potency is the fitted concentration of half-maximal effect; nearly all actives have a fitted effect of over 70% in size
Target sequence (P83916 whole entry, looked up): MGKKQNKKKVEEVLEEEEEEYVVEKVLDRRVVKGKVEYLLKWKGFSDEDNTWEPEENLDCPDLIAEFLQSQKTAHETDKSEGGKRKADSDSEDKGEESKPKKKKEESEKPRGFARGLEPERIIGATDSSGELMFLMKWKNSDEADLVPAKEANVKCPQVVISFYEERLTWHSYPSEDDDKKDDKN
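HP1-beta protein (50 nM final) preincubated 30 min at room temperature with biotinylated H3(1-18)K9me3 peptide (50 nM) in PBS pH 7.4, 0.01% Tween-20, then compound added for 30 min. AlphaScreen streptavidin donor/nickel chelate acceptor beads (10 ug/mL final), 30 min dark, luminescence read.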
JMJD2A Tudor – JMJD2A Tudor domain (human) inhibition; O75164; AlphaScreen JMJD2A-Tudor / H3K4me3 peptide binding; Potency, µM (series often up to 114 µM), inactives show at the highest dose activity change, negative = inhibition, hits mostly inhibitors; 390,000 compounds, 4.4% hits; AID 504339; note: potency is the fitted concentration of half-maximal effect; % is set by controls: 0 for no effect and ±100 for the full control effect; nearly all actives have a fitted effect of over 50% in size
G9a block – inhibitors of human histone lysine methyltransferase G9a; Q96KQ7; G9a H3K9 monomethylation, AlphaScreen, 2 h; Potency, µM (highest dose often 102 µM), without a hit: at the highest dose activity, negative = inhibition, hits mostly inhibitors; 350,000 compounds, 8.8% hits; AID 504332; note: potency is the fitted concentration of half-maximal effect; % is set by controls: 0 for no effect and ±100 for the full control effect; nearly all actives have a fitted effect of over 75% in size
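Quantitative HTS format: methyltransferase activity on a biotin-tagged H3K9 peptide is measured by AlphaScreen, using a rabbit anti-monomethyl-H3K9 antibody with streptavidin donor and anti-IgG acceptor beads. Final levels are 20 nM enzyme, 500 nM peptide, 20 uM SAM; 2 h RT.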
An asterisk follows results filed as active; ? = inconclusive; nt = no result shown; ! = not active in a repeat; [ ] = another dose, or the depositor's remark. Unless noted, calls come from the whole dose curve; as a rule, active = well fitted curve in the direction sought with a large enough effect; inconclusive = small, poorly fitted or top-dose-only effect, or another doubt; inactive = no such curve, though single readings can be large; an effect the other way counts as inactive or inconclusive.

SMILES	PI5P4K alpha inh	BAZ2B block	PLK1 PBD block	HP1b binding inh	JMJD2A Tudor	G9a block
CCn1nc(C)cc1C(=O)Sc1cccc(Br)c1	11	101%	?	120%	72%	267%
Cc1sc2nc(CN3CCCCC3)nc(Nc3ccc4c(c3)OCCO4)c2c1C	3	-18%	-11%	8%	-12%	39%
CS(=O)(=O)Oc1ccc(/C=C2\C(=N)N3N=C(CC(=O)N4CCOCC4)SC3=NC2=O)cc1Cl	2	-4%	0%	32%	14%	0%
CC(C)CNC(=S)N(CCN(C)C)Cc1cc2cc3c(cc2[nH]c1=O)OCO3	3	6%	-16%	32%	-4%	-5%
Cc1c(NC(=O)CN(c2ccc(F)cc2)S(=O)(=O)c2ccccc2)c(=O)n(-c2ccccc2)n1C	-3	?	-5%	24%	-8%	45µM*
Cc1cccc(NC(=O)C(Cc2ccccc2)NS(=O)(=O)c2ccc3c(c2)c(=O)n(C)c(=O)n3C)c1 (stereo not drawn)	nt	89µM*	nt	12%	-11%	-9%[59 µM]
CC(=O)Nc1cccc(NC(=O)CSc2nc(C)c(C)c(C)c2C#N)c1	nt	15%	?	16%	-7%	10µM*
Cc1ccc(C(=O)N/C(=C/c2ccco2)C(=O)NCCCn2ccnc2)cc1	-10	32µM*	5%	5%	-7%	?
CN(C1CCCCC1)S(=O)(=O)c1ccc(SCC(=O)C(C)(C)C)nc1	5	nt	-4%	78%	33%	nt
O=C(CCNNC(=O)c1ccncc1)NCc1ccccc1	1	5%	3%	42%	3%	10µM*!
CN(C(=O)CSC(=O)c1ccccc1)c1ccccc1	-5	-1%	-9%	49%	7%	54%
COc1ncc2nc(-c3ccc(Cl)cc3)c(=O)n(Cc3cccs3)c2n1	nt	nt	nt	nt	nt	-11%[0.501 µM]
Oc1cc2c(cc1O)C(c1ccccc1)CNCC2 (stereo not drawn)	1	nt	2%	?	32µM*	6.7µM*
CCOCCCn1cc(C(=O)c2cc(Br)ccc2O)cc(C#N)c1=O	-6	56µM*	-6%	27%	-8%	-28%[59 µM]
C[n+]1nc(Nc2ccccc2)sc1-c1ccc(O)cc1	-3	-1%	-5%	49%	-23%	?
CC(C)Oc1ccc(C(=O)CCN2CCCCC2)cc1	-1	-4%	?	54%	-24%	7.9µM*
S=C(NCCCc1cnc[nH]1)NCCCN(Cc1ccc(Cl)cc1)c1ncc(Br)cn1	nt	nt	nt	?	50µM*	nt
Cc1occc1C(=O)Nc1cccc2ccccc12	-10	-31%	-6%	5%	-15%	11µM*
COC1=C(OC)C(=O)C(CCCCCCCCCCO)=C(C)C1=O	nt	50µM*	nt	nt	nt	?
Fc1ccccc1OCCn1c(=S)[nH]c2ccccc21	6	-37%	?	33%	?	7.1µM*
CCOc1ccc(Nc2nc3cc(S(=O)(=O)N(CC)CC)ccc3o2)cc1	?	-27%	5.3µM*	-53%	-17%	2.2µM*
CCc1cc2c(=O)[nH]c(-c3ccccn3)nc2s1	-8	28µM*	-25%	36%	25µM*	26%[59 µM]
COc1ccc(S(=O)(=O)Oc2cc(C(=S)N3CCOCC3)ccc2OC)cc1	3	-26%	?	-8%	-30%	35µM*
Cc1ccc(Sc2cnc(N)nc2C)cc1	-3	-10%	27µM*	-21%	?	6%
Cc1ccc(S(=O)(=O)NCC(Nc2cccc(Cl)c2)c2ccccc2)cc1 (stereo not drawn)	nt	-18%	nt	41%	-7%	?
SMILES	PI5P4K alpha inh	BAZ2B block	PLK1 PBD block	HP1b binding inh	JMJD2A Tudor	G9a block
Cn1c(=O)n(C/C=C/c2ccccc2)c(=O)c2c1nc1n2CCN1c1ccc(F)cc1	nt	5%	nt	49%	12%	1%[59 µM]
O=C(Oc1ccc(C(=S)N2CCOCC2)cc1)c1ccccc1	1	-4%	-19%	32%	-26%	-35%
Cc1cccc(N(C(=O)c2snc(C(N)=O)c2N)C(C(=O)NCC2CCCO2)c2ccc(N(C)C)cc2)c1 (stereo not drawn)	-7	-29%	-6%	-6%	-14%	0%
COCCN(C(=O)c1cccc(N2C(=O)CCC2=O)c1)c1nc(-c2ccc([N+](=O)[O-])cc2)cs1	-2	-27%	-20%	-11%	-32%	-48%
COc1ccc(NC(=O)c2c(-c3ccccc3)c(-c3ccccc3)nn(C)c2=O)c(OC)c1	nt	-30%	nt	14%	-31%	-32%[59 µM]
CCOC(=O)Cc1ccc(NC(=O)N2CCc3c(sc4c3CCCC4)C2c2ccc(F)cc2)cc1 (stereo not drawn)	nt	-23%	nt	-12%	-26%	-23%[59 µM]
CC(=O)OCC(NC(=O)C(COCc1ccccc1)NC(=O)OC(C)(C)C)C1OC(n2cc(C)c(=O)[nH]c2=O)C(OC(C)=O)C1OC(C)=O (stereo not drawn)	nt	nt	nt	43%	-11%	nt
Cc1cc(C)nc(SSc2nc(C)cc(C)n2)n1	?	4%	1.9µM*	35%	10µM*	0.4µM*
Cc1ccc(NC(=S)Nc2cccc3cnccc23)c(C)c1	3	-22%	?	-10%	-14%	50µM*
Cc1[nH]c2ccccc2c1/C=N/NC(=O)CNC(=O)Cc1ccccc1	1	?	-15%	32%	-25%	71µM*
CNC(=O)c1cnn2c(C)cc(C)nc12	nt	nt	nt	nt	-21%	nt
CN(C)C(=O)CCc1ccc2c3c([nH]c2c1)[C@]1(CCc2ccccc2)[C@@H](C(=O)N2CCCCC2)C[C@H](CC(=O)NC(C)(C)C)C(=O)N1CC3	-4	nt	-14%	15%	-30%	nt
Cc1cccc(NC(=O)c2cn(-c3ccccc3)nc2-c2ccccc2)c1C	nt	-16%	nt	27%	-31%	-7%[59 µM]
Cc1cccc(Nc2nc(N)c(C#N)c(CC#N)c2C#N)c1	-54*	6%	-1%	23%	2%	-12%[59 µM]
NS(=O)(=O)c1ccc(NC(=S)N2CCN(Cc3ccc(Cl)c(Cl)c3)CC2)cc1	0	-38%	-12%	17%	?	?
COc1ccc(OCC(=O)O/N=C(\N)Cc2ccc(Cl)cc2)cc1	7	170%	-15%	185%	92%	162%
N#Cc1c(-c2cccs2)nc(SCc2ccc(Cl)cc2)[nH]c1=O	1	?	21µM*	-28%	?	-25%
O=C(NCCN1CCc2ccccc2C1)C1CCN(S(=O)(=O)N2CCCCC2)CC1	nt	?	-5%	1%	?	50µM*
CC(CNc1ccccc1O)C(=O)O (stereo not drawn)	-3	50µM*	?	50µM*	3.2µM*	16µM*
CC(=O)Nc1ccc(NC(=O)c2ccc3c(c2)NC(=O)c2ccccc2S3)cc1	nt	12%	nt	40%	-16%	21%[59 µM]
O=C(O)c1ccc(C2NCC(c3ccccc3Cl)c3c2[nH]c2ccccc32)cc1 (stereo not drawn)	5	-33%	-5%	6%	?	-7%[59 µM]
COc1cc(OC)c2c(C)cc(=O)oc2c1C(CCN1CCN(c2ccccc2)CC1)c1ccc2c(c1)OCO2 (stereo not drawn)	-1	25µM*	-20%	?	28µM*	-5%[12.7 µM]
